Laboratory results reported in PubChem BioAssay AID739 (SRMLSC, 2007).
The campaign covered roughly 98,000 compounds. About 880 (0.9%) were called active. The entries come from a sample that favours actives as a whole. Values without a mark were called inactive. Rule as the data show it: active = inhibition above about 30%; inactive = the rest.

Test: phenotypic screen on post-Golgi transport, primary screen (AID 739);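 also: yeast cells grown in 1536-well plates; yeast grown about 18 h at 30C before absorbance read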
Conditions: post-Golgi transport phenotypic cell assay; at 10 µM; active compounds read high
Work on O=C(NC1CCCCC1)C1CCCN(S(=O)(=O)c2cccs2)C1 (stereo not drawn) yielded an inhibition of -9.88%.
Work on Cn1cc(S(=O)(=O)N2CCC(Cc3ccccc3)CC2)c(=O)n(C)c1=O yielded an inhibition of 7.01%.
O=C1N=C2SCCN2/C1=C\c1c(Cl)cccc1Cl gave an inhibition of -3.72%.
For CCCC(=O)Nc1ccc(Cl)c(NC(=O)c2ccc(Br)o2)c1, the inhibition was 0.4%.
For COc1ccc2ccccc2c1CNCc1ccccn1, the inhibition was 0.33%.
In the case of Cc1ccc(SC(=O)COc2ccc(C)c(C)c2)cc1, the inhibition was 35.3% (active).
With COc1c(C)cccc1C(=O)Nc1cc(Cl)ccc1N1CCOCC1 the inhibition was 64.3% (active).
In the case of COC(=O)c1ccc(CSc2nnc(NC(C)C)s2)cc1, the inhibition was 36.2% (active).
In the case of CCOC(=O)/C(=C\c1ccc([N+](=O)[O-])cc1)C(=O)c1cc(C(C)=O)c(Nc2ccccc2)s1, the inhibition was 64.9% (active).
With NC(=O)N1CCCC1C(=O)Nc1ccc(Cl)c(Cl)c1 (stereo not drawn) the inhibition was -3.91%.
For Cc1ccn2cc(-c3nonc3C)cc2c1, the inhibition was 37.3% (active).
CCCOn1c(-n2nc(C)cc2C)nc2ccccc2c1=O gave an inhibition of 2.91%.
With O=C(OCc1cn(-c2ccc(Cl)c(Cl)c2)nn1)c1ccccc1Cl the inhibition was -1.94%.
Work on Cc1nc(Cl)c2oc3ccccc3c2n1 yielded an inhibition of 12.3%.
In the case of O=C(Nc1ccc2ccccc2c1)Nc1ccc2snnc2c1, the inhibition was 96.1% (active).
COc1ccc(C2CC(c3ccccc3)Nc3ncnn32)cc1 (stereo not drawn) showed an inhibition of 4.34%.
With O=C(NCc1ccccc1)C1CCCN(S(=O)(=O)c2cccs2)C1 (stereo not drawn) the inhibition was 0%.
For COc1ccc(NC(=O)/C(Cl)=C(/Cl)S(=O)Cc2ccc(C)cc2)cn1 (stereo not drawn), the inhibition was 107% (active).
O=C(NC1CCN(Cc2ccccc2)CC1)c1ccccc1F showed an inhibition of 1.69%.
Compound CCOC(=O)Nc1sc(C(=O)N(C)C)c(C)c1C(=O)OCC has an inhibition of 21.1%.
In the case of CS(=O)(=O)N(CC(=O)N1CCN(Cc2ccc3c(c2)OCO3)CC1)c1ccc2c(c1)OCO2, the inhibition was 6.95%.
With O=C(Nc1ccccc1)OCc1cc(-c2ccc(Cl)cc2)on1 the inhibition was -5.71%.
O=C(COc1ncnc2c(Cl)cc(Cl)cc12)N1CCN(S(=O)(=O)c2ccccc2)CC1 showed an inhibition of 18.3%.
With Cc1ccc(NC(=O)COc2ccc(-n3ccnc3)cc2)cc1Cl the inhibition was 48.8% (active).
CCC1(C)Cc2c(sc3nc(SC)nc(N)c23)CO1 (stereo not drawn) gave an inhibition of -2.83%.
With COc1cccc(NC(=O)C2CCCN2C(=O)OCc2ccccc2)c1 (stereo not drawn) the inhibition was 32% (active).
Cc1cc(C)c([N+](=O)[O-])cc1-c1ccc(/C=N/NC(=O)c2nonc2N)o1 gave an inhibition of -6.17%.
With COc1cccc(-c2nc(S(=O)(=O)c3ccccc3)c(N3CCOCC3)o2)c1 the inhibition was -8.86%.
With O=C(COC(=O)c1ccccc1NC(=O)c1ccco1)Nc1ccc2c(c1)OC(F)(F)O2 the inhibition was -2.04%.
For O=C1c2ccccc2C(=O)N1CCC(c1ccccc1)c1ccco1 (stereo not drawn), the inhibition was -1.67%.
For COc1cc(Cl)c(S(=O)(=O)N2CCN(Cc3ccc4c(c3)OCO4)CC2)cc1Cl, the inhibition was 38.9% (active).
In the case of O=C(O)CCN=C1CCc2ccccc2N1, the inhibition was 2.24%.
Work on COC(=O)c1ccc(Cc2ccccc2)o1 yielded an inhibition of 8.24%.
COc1ccc(-c2ccc(Nc3ccc(S(=O)(=O)N4CCCC4)cc3)nn2)cc1OC gave an inhibition of 1.55%.
OC(c1ccccc1)c1nccn1Cc1ccccc1 (stereo not drawn) gave an inhibition of -6.53%.
With COc1ccc(C2=NO[C@@H]3C(=O)N(Cc4ccccc4)C(=O)[C@H]23)cc1OC the inhibition was 6.43%.
COc1ccc(C2CC(=O)Nc3cc(C)c(C)cc32)c(OC)c1OC (stereo not drawn) showed an inhibition of 11.7%.
With COc1cc(/C=N/O)cc(Br)c1OS(=O)(=O)c1ccc(C)cc1 the inhibition was 2.99%.
Work on CC1=NCCN1S(=O)(=O)c1ccc(Br)c(C)c1 yielded an inhibition of 3.83%.
With Cc1cc(=O)oc2ccc(OCC(=O)O)cc12 the inhibition was 2.48%.
For CCCCCCC(=O)Nc1nc(C)c(-c2csc(Nc3cc(Cl)ccc3OC)n2)s1, the inhibition was -2.77%.
CCCCN=C1N/C(=C\c2ccco2)C(=O)N1c1ccccc1 showed an inhibition of 1.56%.
Work on O=C(CCCCCn1c(=O)[nH]c2ccccc2c1=O)NCCc1c[nH]c2ccccc12 yielded an inhibition of -3.35%.
With CCc1nn(-c2cc(Oc3cccc4ccccc34)nc(-c3ccccc3)n2)c(N)c1C#N the inhibition was -15.9%.
In the case of Cc1ccc(CNC(=O)c2ccccc2CCc2ccccc2)cc1, the inhibition was -2.21%.
Compound O=C(NCCc1ccccc1)/C(=C\c1ccc([N+](=O)[O-])cc1)NC(=O)c1ccccc1 has an inhibition of 4.97%.
With CC1=CC(C)(C)N(C(=O)CSc2nnc(-c3ccccc3)o2)c2ccc(C)cc21 the inhibition was 101% (active).
CCc1nc2oc3ccccc3c(=O)c2c(=O)n1Cc1ccc(OC)cc1 showed an inhibition of 8.05%.
